Assay outcomes (PubChem BioAssay)
p97 inhibitor = blocks human p97 ATPase activity; P55072; recombinant p97 ATPase, Kinase-Glo ATP luminescence, 3 h; inhibition, % at 8 µM; actives 0.42% (n = 220,000); AID 1481; in the data active = inhibition above about 15%;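 also: 0% = DMSO vehicle and 100% = wells lacking enzyme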
Furin inh = inhibitors of human furin; actives 0.061% (n = 220,000); P09958; inhibition, % at 20 µM or 30 µM; purified furin, fluorogenic substrate cleavage; in the data active = inhibition above about 25%
Target sequence (P09958 108-714 limits assumed): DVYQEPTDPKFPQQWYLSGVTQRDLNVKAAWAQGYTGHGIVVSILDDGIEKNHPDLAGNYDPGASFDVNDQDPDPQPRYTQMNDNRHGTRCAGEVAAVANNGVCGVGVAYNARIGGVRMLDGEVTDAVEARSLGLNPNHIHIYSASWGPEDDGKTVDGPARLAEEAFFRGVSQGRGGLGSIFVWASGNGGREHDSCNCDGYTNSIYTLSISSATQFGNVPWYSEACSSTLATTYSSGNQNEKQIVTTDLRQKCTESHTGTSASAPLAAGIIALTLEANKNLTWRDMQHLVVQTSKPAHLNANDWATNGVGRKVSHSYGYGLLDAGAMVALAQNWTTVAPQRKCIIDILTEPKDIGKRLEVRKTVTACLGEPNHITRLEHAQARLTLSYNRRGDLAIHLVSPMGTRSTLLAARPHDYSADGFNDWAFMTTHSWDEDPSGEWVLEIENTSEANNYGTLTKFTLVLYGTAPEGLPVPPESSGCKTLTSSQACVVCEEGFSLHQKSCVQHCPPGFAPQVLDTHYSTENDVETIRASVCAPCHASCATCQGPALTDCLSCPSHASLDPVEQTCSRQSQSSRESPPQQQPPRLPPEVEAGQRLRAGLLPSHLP
Tb hexokinase = T. brucei hexokinase 1 inhibition. AID 1430. inhibition, % at 10 µM. actives 0.11% (n = 220,000). recombinant TbHK1, G6PDH-coupled NADH A340;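 active = inhibition of 50% or more in the single-dose primary screen; inactive = inhibition below 50%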
DTT redox prof = compounds producing H2O2 with reducing agent – biochemical, NIH compound library profiling, artefact control for MLSCN library redox annotation, primary screen. DTT-dependent redox cycling H2O2, phenol red/HRP absorbance; 100% = 100 µM peroxide control, 0% = buffer. activation, % at 10 µM. actives 0.03% (n = 200,000);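 active = activation of at least 50% relative to the plate's high and low controls in the primary single-dose screen; inactive = activation below 50%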;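 also: compound incubated with DTT at 0.8 mM final as the reducing agent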
HMGR II inh = blocks class II HMG-CoA reductase of Enterococcus faecalis. actives 0.41% (n = 190,000). inhibition, % at 10 µM. purified E. faecalis HMGR, NADPH absorbance 340 nm kinetic;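 active = inhibition above a set limit, the median over all tested compounds plus 3 SD, cut at about 9.5% in these data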;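 also: enzyme runs in reverse so mevalonate oxidation gives rising NADPH absorbance; 0% = complete reaction with DMSO and 100% = background rate lacking mevalonate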
p-CIP stab down = lowers stability of the mouse p/CIP coactivator protein; decrease of EGFP signal, % at 10 µM; actives 0.01% (n = 290,000); F442A p/CIP-EGFP cells, EGFP fluorescence, 16 h; Q05BA5; AID 1984;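 active = EGFP signal decrease of at least 30% at 10 µM or well 3 SD below plate mean, unless failing retest; inactive = the rest, including hits failing retest or dose response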
* hit, by the source's call; / = not tested or not shown; ! = not active in a repeat. Shown are actives, neighbours in structure and some others; about 0.74% of the full set was active somewhere.

SMILES | p97 inhibitor | Furin inh | Tb hexokinase | DTT redox prof | HMGR II inh | p-CIP stab down
O=C(Nc1cccc(-c2cn3c(n2)SCC3)c1)c1ccc2c(c1)OCO2 | 2 | -22 | -1 | 0 | 4 | -4
N#C/C(=C\c1coc2ccc(O)cc2c1=O)C(=O)Nc1nc2ccccc2s1 | 43* | -20 | -8 | / | / | -31
CCCOP(=O)(c1ccc(N(C)C)cc1)C(Nc1ccccc1)c1ccc(N(C)C)cc1 (stereo not drawn) | 4 | 28* | -7 | 0 | -6 | -2
Cc1cc(C)c(S(=O)(=O)/N=C2\C=C(Nc3ccc(C(=O)O)cc3)C(=O)c3ccccc32)c(C)c1 | / | / | / | / | / | -3
COc1ccccc1/C=C1/C(=O)N(c2ccccc2)N=C1C | / | / | / | / | / | 0
COc1ccc(CC(=O)OCC(=O)Nc2ccc(N3CCOCC3)cc2)cc1 | -3 | -18 | -4 | / | / | -9
CN(C)/C=C(/C(=O)c1ccc(Cl)cc1)S(=O)(=O)c1ccc(Cl)cc1 | 4 | -12 | -11 | -6 | 12* | -1
CSCC[C@H](NS(=O)(=O)c1ccc(C)cc1)C(=O)N1CCC(C(=O)N[C@H](C(=O)O)c2ccccc2)CC1 | / | / | / | / | / | 5
O=C(c1ccco1)N1CCN(C2CC(=O)N(c3ccc4c(c3)OCO4)C2=O)CC1 (stereo not drawn) | 2 | 31* | -5 | 0 | 0 | -9
O=C(Nc1ccc(-c2cn3c(n2)SCC3)cc1)c1ccc2c(c1)OCO2 | 5 | -28 | -8 | -1 | 13* | -8
CN(c1ccccc1)S(=O)(=O)c1cccc(NC(=O)COC(=O)C2CCCCC2)c1 | 0 | -12 | -1 | / | / | -5
Oc1cccc(Nc2nc(O)c(/C=C3\C=Nc4ccccc43)s2)c1 | 32* | 5 | -6 | / | / | -53
COC(=O)C1=C(C)NC(C)=C(C(=O)OC)C1C1CC=CCC1 (stereo not drawn) | -2 | -14 | -11 | 1 | 15* | 11
COc1ccc(OC)c(NC(=O)NNC(=O)CCCOc2ccc(Cl)cc2C)c1 | 5 | -17 | 0 | -1 | 16* | -10
O=C(/C=C/Nc1ccc(Br)cc1F)c1ccco1 | -11 | -5 | -10 | 0 | 9.8* | -11
CCc1ccccc1NC(=O)c1cccc(NC(=O)/C=C/c2ccco2)c1 | 1 | 4 | -21 | 0 | 0 | 0
Cc1ccc(C2=NC(=O)/C(=C/c3cc(O)c(O)c(Br)c3)S2)cc1 | 31* | -20 | 11 | 0 | 9 | -7
COc1cc(NC(=O)c2cc3nc(-c4ccccc4)cc(-c4ccccc4)n3n2)cc(OC)c1OC | 0 | -13 | -20 | -3 | 17* | -8
COc1ccc(Cl)cc1Nc1nc(-c2sc(NC(=O)c3ccccc3)nc2C)cs1 | -4 | -8 | -25 | 22 | -10 | -9
COc1ccc(OC)c(S(=O)(=O)N2CCC(C(=O)N3CCCCCC3)CC2)c1 | / | / | / | / | / | -2
COc1ccc(Cl)cc1NC(=S)NNC(=O)C1(C)CC1(Cl)Cl (stereo not drawn) | 2 | -7 | 9 | -1 | -3 | -3
CCOc1ccccc1N1CC(C(=O)Nc2ccc3c(c2)OCCO3)CC1=O (stereo not drawn) | -5 | -5 | 5 | -2 | 12* | 9
O=C(NN1S(=O)(=O)c2ccccc2S1(=O)=O)c1ccc(Br)cc1 | 3 | -19 | 0 | 0 | 16* | 2
COCCC(=O)N1CCCC(C(=O)c2ccc3c4c(cccc24)CC3)C1 (stereo not drawn) | 4 | -33 | -6 | 0 | 11* | -1
Cc1ccc(N=c2ssnc2Cl)cc1 | 0 | -33 | 5 | -4 | -5 | -13
SMILES | p97 inhibitor | Furin inh | Tb hexokinase | DTT redox prof | HMGR II inh | p-CIP stab down
CN(Cc1cnn(C)c1)C(=O)C1CCC(=O)N(Cc2ccc(Cl)cc2)C1 (stereo not drawn) | / | / | / | / | / | 9
COc1ccc(S(=O)(=O)N/N=C(/C)c2ccc(Cl)cc2)cc1 | 5 | -10 | -1 | 3 | 1 | -2
COC(=O)C1=C(C)NC(C)=C(C(=O)OC)C1c1ccc2ccccc2n1 | 5 | -20 | -10 | 0 | 2 | 3
CC(=O)Nc1ccc(OCC(O)Cn2c(C(C)C)nc3ccccc32)cc1 (stereo not drawn) | -2 | -10 | 3 | -1 | 11* | -12
O=C(/C=C/Nc1ccc(F)cc1F)c1ccco1 | -13 | -26 | -11 | 0 | -7 | 5
Cc1ccc(-n2nc(C(=O)O)c(O)cc2=O)cc1 | 6 | -24 | -6 | -1 | -4 | -6
COC(=O)N1CCN(CCc2ccccc2)CC1 | 2 | -20 | -6 | 0 | 13* | -4
CCOc1cc(C(=O)N/N=C(\C)Cc2ccc(OC)cc2)cc(OCC)c1OCC | 2 | -17 | -2 | 0 | -1 | -3
CCc1cc2c3c(c(=O)oc2cc1OCC(=O)OC)CCCC3 | / | / | / | / | / | 0
O=C(COC(=O)c1cc(S(=O)(=O)N2CCCCC2)ccc1N1CCOCC1)NC1CCS(=O)(=O)C1 (stereo not drawn) | 0 | -22 | -11 | 0 | 14* | 12
O=C(Cc1n[nH]c(=O)c2ccccc12)NCc1ccc(Cl)cc1 | -2 | -6 | -15 | / | / | -3
CCOC(=O)C1=C(C)NC(=O)NC1c1ccc(C)o1 (stereo not drawn) | -5 | -29 | -15 | 0 | -3 | 4
Cc1ccc(S(=O)(=O)N2CCCCC2)cc1NC(=O)CNCc1ccco1 | 5 | -10 | -5 | / | / | 8
COc1cc(C(=O)Nc2ccc(N3CCN(C(=O)c4ccc(C)cc4)CC3)cc2)cc(OC)c1OC | / | / | / | / | / | 16
CN(Cc1ccc(N(C)C)cc1)C(=O)c1cc2ccccc2o1 | / | / | / | / | / | -10
COc1ccc(CNC(=O)CSc2ncn[nH]2)cc1OC | / | / | / | / | / | -14
CC1=C(C(=O)OC(C)C)C(c2ccc(C)o2)NC(=O)N1 (stereo not drawn) | 3 | -26 | 5 | 0 | 11* | -16
CCOc1ccc(/C=N/n2cc(-c3ccccc3)[nH]c2=S)cc1 | -6 | -6 | 5 | 0 | 11* | -6
Cc1cc(C)c(S(=O)(=O)Nc2ccccc2C(=O)N2CCOCC2)c(C)c1 | / | / | / | / | / | 11
COc1ccnc(N=CNOCc2ccc(Cl)cc2)c1C#N | 5 | -28 | -10 | / | / | -3
COc1ccccc1OCCNC(=O)C(=O)c1c[nH]c2ccccc12 | 6 | 10 | -18 | / | / | -6
CCN(CC)CCNC(=O)c1ccc2c(c1NCCO)C(=O)c1ccccc1C2=O | 2 | -10 | -2 | / | / | 36*
COc1ccccc1C(=O)NCCn1cc(SCC(=O)Nc2cc(C)on2)c2ccccc21 | -6 | -11 | 4 | -1 | 13* | -1
Cc1ccc(NC(=O)COC(=O)CN2C(=O)C3CCCCC3C2=O)cc1S(=O)(=O)N1CCOCC1 (stereo not drawn) | 6 | -11 | -1 | 0 | -3 | 4
O=C(/C=C/c1ccccc1)/C=C/c1ccccc1 | 6 | -21 | 13 | 0 | -9 | -1
CCOc1cc(/C=N\NC(=O)OC(C)(C)C)ccc1OC(=O)c1ccco1 | 4 | -24 | 1 | 0 | 19* | 9
